# Reference: PubChem BioAssay (NCATS)
# Inconclusive results are not listed. Where a call stands in place of a potency, no number is given. Calls of active or inactive are those of the source. Calls come from the whole dose curve; as a rule, active = well fitted curve in the direction sought with a large enough effect; inconclusive = small, poorly fitted or top-dose-only effect, or another doubt; inactive = no such curve, though single readings can be large; an effect the other way counts as inactive or inconclusive. Where a SMILES comes first, the peptide text is derived from it. Bridges are numbered along the chain shown (N, C = ends). [ ]: non-standard residue; d: D form. hArg = N=C(N)NCCCC[C@H](N)C(=O)O; Mpa = O=C(O)CCS
# Legend:
# [1] = biological target: Ubiquitin carboxyl-terminal hydrolase 1 (Homo sapiens) (UniProt O94782); assay: Inhibitors of USP1/UAF1: Pilot qHTS (AID 504865); note: nearly all actives have a fitted effect of over 35% in size; note: potency is the fitted concentration of half-maximal effect
# Ubiquitin carboxyl-terminal hydrolase 1 (Homo sapiens), sequence (O94782 whole entry, looked up): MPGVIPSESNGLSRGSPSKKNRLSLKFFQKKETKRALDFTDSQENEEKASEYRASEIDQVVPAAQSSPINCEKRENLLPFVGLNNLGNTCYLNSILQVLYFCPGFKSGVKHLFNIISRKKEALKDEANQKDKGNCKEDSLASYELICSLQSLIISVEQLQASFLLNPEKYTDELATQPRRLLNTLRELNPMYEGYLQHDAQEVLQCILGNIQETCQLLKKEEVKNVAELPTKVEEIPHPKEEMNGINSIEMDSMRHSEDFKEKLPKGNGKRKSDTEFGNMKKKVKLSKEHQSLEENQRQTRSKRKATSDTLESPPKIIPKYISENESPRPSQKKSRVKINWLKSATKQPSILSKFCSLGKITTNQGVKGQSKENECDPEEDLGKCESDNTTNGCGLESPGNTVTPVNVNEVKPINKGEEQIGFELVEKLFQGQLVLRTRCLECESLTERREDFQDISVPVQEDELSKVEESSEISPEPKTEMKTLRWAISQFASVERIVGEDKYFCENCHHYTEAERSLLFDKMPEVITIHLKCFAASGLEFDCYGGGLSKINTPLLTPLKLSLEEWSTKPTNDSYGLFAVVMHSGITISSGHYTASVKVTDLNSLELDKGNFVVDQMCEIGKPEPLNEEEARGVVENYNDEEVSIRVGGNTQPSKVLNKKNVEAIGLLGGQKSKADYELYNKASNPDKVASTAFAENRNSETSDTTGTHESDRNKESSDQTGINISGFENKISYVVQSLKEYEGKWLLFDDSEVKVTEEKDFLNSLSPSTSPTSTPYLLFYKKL
# In short: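 In 50mM HEPES pH 7.8 containing 0.5mM EDTA, 1mM TCEP, 0.1 mg/ml BSA and 0.01% Tween-20, 1nM USP1/UAF1 is exposed to compound for 15 min, then Ub-Rho (150nM final) is added and fluorescence is read over time.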
# [2] = biological target: ATP-dependent 6-phosphofructokinase (Trypanosoma brucei brucei) (UniProt O15648); assay: qHTS Assay to Find Inhibitors of T. brucei phosphofructokinase: hit validation (AID 492961); note: series mostly up to about 51 µM
# ATP-dependent 6-phosphofructokinase (Trypanosoma brucei brucei), sequence (O15648 whole entry, looked up): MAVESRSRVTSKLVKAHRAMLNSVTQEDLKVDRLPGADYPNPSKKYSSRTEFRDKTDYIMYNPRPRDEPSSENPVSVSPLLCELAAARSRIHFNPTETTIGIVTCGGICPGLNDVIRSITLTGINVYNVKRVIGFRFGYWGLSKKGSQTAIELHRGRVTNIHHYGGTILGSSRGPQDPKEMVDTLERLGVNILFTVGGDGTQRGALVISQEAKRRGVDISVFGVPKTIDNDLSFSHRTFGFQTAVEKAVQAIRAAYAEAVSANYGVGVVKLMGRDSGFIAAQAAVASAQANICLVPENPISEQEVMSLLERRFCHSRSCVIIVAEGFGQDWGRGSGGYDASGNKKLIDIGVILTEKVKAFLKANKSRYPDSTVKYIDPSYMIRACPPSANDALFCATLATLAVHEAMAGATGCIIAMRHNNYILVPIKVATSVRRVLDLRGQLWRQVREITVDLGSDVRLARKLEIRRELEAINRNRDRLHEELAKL
# In short: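 Luminescence from ADP-Glo reports ADP generated as T. brucei PFK (1.25 nM) phosphorylates 0.5 mM fructose-6-phosphate using 0.1 mM ATP. Reactions ran 45 min at room temperature, pH 8.0.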
SMILES,Potency [1],outcome [2]
CCc1nnc(NS(=O)(=O)c2ccc(N)cc2)s1,inactive,
O=C(O)CCCc1ccccc1,inactive,
O[C@@H]1CO[C@H]2[C@@H]1OC[C@@H]2O,inactive,
Nc1ccc(S(=O)(=O)c2ccc(N)cc2)cc1,inactive,
CCN(CC)S(=O)(=O)c1ccc(C(=O)O)cc1,inactive,
Cc1cccc(Nc2ccccc2C(=O)O)c1C,inactive,
CCCCCCCCCCCCCCCCC(C(=O)O)C(O)(CC(=O)O)C(=O)O (stereo not given),22.4 µM (active),
C[n+]1ccccc1/C=N/O,inactive,
Cc1c(C)c2c(c(C)c1OC(=O)c1cccnc1)CC[C@@](C)(CCC[C@H](C)CCC[C@H](C)CCCC(C)C)O2,inactive,inactive
NC(=O)[C@@H]1CSSCCC(=O)N[C@@H](CCCCN=C(N)N)C(=O)NCC(=O)N[C@@H](CC(=O)O)C(=O)N[C@@H](Cc2c[nH]c3ccccc23)C(=O)N2CCC[C@H]2C(=O)N1 ([Mpa][hArg]GDWPC-NH2; disulfide 1-7),inactive,
O=C(NCCCN1CCOCC1)c1ccc(Cl)cc1,inactive,
OC(CCN1CCCC1)(c1ccccc1)C1CCCCC1 (stereo not given),inactive,
CCCCOC(=O)c1ccc(N)cc1,inactive,
Cc1cc(NC(=O)C2=C(O)c3ccccc3S(=O)(=O)N2C)no1,inactive,
CCc1cccc(CC)c1NC(=O)CN(CC(=O)O)CC(=O)O,inactive,
O=C(NCN1CCOCC1)c1cnccn1,inactive,
CC1CCc2cc(F)cc3c(=O)c(C(=O)O)cn1c23 (stereo not given),inactive,
NC(=O)c1ccc([N+](=O)[O-])cc1Cl,inactive,
CCCCC1(COC(=O)CCC(=O)O)C(=O)N(c2ccccc2)N(c2ccccc2)C1=O,inactive,
